Experimental data as given in PubChem BioAssay (Tox21).
Records with an inconclusive call do not appear. Active and inactive are the calls of the source. Calls come from the whole dose curve; as a rule, active = well fitted inhibition curve with a large enough effect in the repeat runs; inconclusive = weak or mixed curves; inactive = no such curve, though single readings can be large or run the other way.

Each molecule was assayed against Cytochrome P450 3A4 (Homo sapiens) (UniProt P08684) (assay: Cytochrome P450 Family 3 Subfamily A Member 4 (CYP3A4) small molecule antagonists: luciferase reporter qHTS assay (AID 1671201; note: nearly all actives have a fitted effect of over 50% in size)). Settings: P450-Glo CYP3A4 enzyme, luciferin luminescence, 1 h; series mostly up to 115 µM; activity change, negative = inhibition: at the top concentration.
Sequence of Cytochrome P450 3A4 (Homo sapiens) (P08684 whole entry, looked up): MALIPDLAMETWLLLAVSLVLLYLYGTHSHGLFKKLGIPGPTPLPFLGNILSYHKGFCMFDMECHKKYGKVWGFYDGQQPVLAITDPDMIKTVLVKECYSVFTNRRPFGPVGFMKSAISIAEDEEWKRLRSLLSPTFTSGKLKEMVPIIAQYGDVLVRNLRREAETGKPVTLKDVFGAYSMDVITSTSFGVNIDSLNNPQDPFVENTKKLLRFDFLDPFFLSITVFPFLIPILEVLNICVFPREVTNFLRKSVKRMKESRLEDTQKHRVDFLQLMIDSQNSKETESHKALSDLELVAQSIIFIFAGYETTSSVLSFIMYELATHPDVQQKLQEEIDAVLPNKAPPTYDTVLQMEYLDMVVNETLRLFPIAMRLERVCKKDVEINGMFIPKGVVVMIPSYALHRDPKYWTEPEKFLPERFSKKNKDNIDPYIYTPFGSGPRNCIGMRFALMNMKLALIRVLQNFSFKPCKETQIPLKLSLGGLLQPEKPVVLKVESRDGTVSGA
How it was run: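 Setup: enzyme-substrate mix, compound pin transfer, 10 min RT. Reaction: NADPH regeneration solution, 1 h RT. Readout: detection reagent stops turnover, luminescence measured after 20 min, expressed in relative luminescence units.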
% is set by controls: 0 for no effect and ±100 for the full control effect; potency is the fitted concentration of half-maximal effect.

Row | Compound | activity change, negative = inhibition | Potency
1 | CC1(C)CC(O)CC(C)(C)N1 | 0.389% (inactive) | –
2 | CNc1ccc([N+](=O)[O-])cc1 | 44% (inactive) | –
3 | CCCCCCCCCCCC(=O)OCC(C)OC(=O)CCCCC(=O)O (stereo not given) | – | 8.71 µM (active)
4 | O=C(Oc1ccccc1)Oc1ccccc1 | 6.76% (inactive) | –
5 | CCCCCc1ccc(Cl)cc1 | 3.6% (inactive) | –
6 | Cc1cc(C(C)(C)C)c(O)c(C)c1Cn1c(=O)n(Cc2c(C)cc(C(C)(C)C)c(O)c2C)c(=O)n(Cc2c(C)cc(C(C)(C)C)c(O)c2C)c1=O | – | 7.97 µM (active)
7 | CCO[Si](OCC)(OCC)OCC | 0.711% (inactive) | –
8 | CCC(=O)C(=O)CC | – | 5.88 µM (active)
9 | O=C1OC2(c3ccc(O)cc3Oc3cc(O)ccc32)c2ccc(N=C=S)cc21 | -14% (inactive) | –
10 | CN1CCN2c3ccccc3Cc3ccccc3C2C1 (stereo not given) | 37.7% [at 52.9 µM] (inactive) | –
11 | CCC(C)(CCC(C)C)C(=O)[O][Sn]([CH3])([CH3])[O]C(=O)C(C)(CC)CCC(C)C (stereo not given) | 22.5% (inactive) | –
12 | C=C(C)C(=O)OCCCCCCCCCC | 1.15% (inactive) | –
13 | COC(C)=O | 1.8% (inactive) | –
14 | CCCCCCCCCCOC(=O)c1ccccc1C(=O)OCCCCCCCC | -22.2% (inactive) | –
15 | CCCCOC(=O)CO | 9.24% (inactive) | –
16 | CC(C(=O)O)c1ccc2c(c1)[nH]c1ccc(Cl)cc12 (stereo not given) | 20.9% [at 52.9 µM] (inactive) | –
17 | Cc1ccc(N/N=c2\c(=O)cc/c(=N\Nc3ccc(S(=O)(=O)O)cc3)c2=O)c(C)c1 | -20.5% (inactive) | –
18 | C=CC(=O)Nc1cc2c(Nc3ccc(F)c(Cl)c3)ncnc2cc1OCCCN1CCOCC1 | – | 12.3 µM (active)
19 | O=S(=O)(O)c1ccccc1/C=C/c1ccc(-c2ccc(/C=C/c3ccccc3S(=O)(=O)O)cc2)cc1 | 53.6% (inactive) | –
20 | C=CC(C)(CCC=C(C)C)OC=O (stereo not given) | – | 31.7 µM (active)
